# Experimental data taken from the supplement of paper PMC4022240.
# ± gives the standard deviation.
# Tests used:
# Experiment in all cases: peptide microarray binding signal (635 nm), min-max normalized on array (fraction of array maximum); higher = stronger binding
# Conditions in all cases: peptide region: H3 1-13
# [1] = biological target: T1, HaloTag-ATRX ADD domain (163-292)
# T1 chain: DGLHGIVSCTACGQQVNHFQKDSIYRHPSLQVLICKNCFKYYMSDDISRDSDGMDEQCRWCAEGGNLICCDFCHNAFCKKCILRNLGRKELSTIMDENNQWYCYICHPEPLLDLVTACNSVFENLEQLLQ
# Procedure: (§1)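 Histone 13-mer peptides were synthesized as cellulose conjugates with a C-terminal 20-atom PEG linker and printed in triplicate on nitrocellulose. The sequence given is the unmodified backbone; PTMs (Kme1/2/3, Kac, Sph/Tph, Rme/Rme2a/Rme2s, Rcit) are listed in the label and the 'peptide modifications' condition. Slides were probed at 4 °C for 1 h with biotin-labelled (HQ)5-HaloTag reader fusions (ATRX-ADD, ING2-PHD) then streptavidin-Alexa647, or with rabbit histone antibodies then anti-rabbit Alexa647. The mean 635 nm signal of the triplicate spots was scaled 0-1 between the lowest and highest values on each array.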
# [2] = biological target: HaloTag-ING2 PHD (mouse Ing2 200-280)
# Procedure: as §1
# [3] = biological target: anti-H3K4me3 antibody ab8580
# Procedure: as §1
# [4] = biological target: anti-H3K9me3 antibody ab8898
# Procedure: as §1
# [5] = peptide modifications: H3R2cit H3K9me2, binder concentration: 1:2,000 dilution
# [6] = peptide modifications: H3R2cit H3K9me2, binder concentration: 1:10,000 dilution
# [7] = peptide modifications: H3K9me2, binder concentration: 1:2,000 dilution
# [8] = peptide modifications: H3K9me2, binder concentration: 1:10,000 dilution
# [9] = peptide modifications: H3K4me3 H3K9me1, binder concentration: 1:2,000 dilution
# [10] = peptide modifications: H3K4me3 H3K9me1, binder concentration: 1:10,000 dilution
# [11] = peptide modifications: H3R2cit H3K4me3, binder concentration: 1:2,000 dilution
# [12] = peptide modifications: H3R2cit H3K4me3, binder concentration: 1:10,000 dilution
# [13] = peptide modifications: H3K9ac, binder concentration: 1:2,000 dilution
# [14] = peptide modifications: H3K9ac, binder concentration: 1:10,000 dilution
# [15] = peptide modifications: H3K9me1 H3S10ph, binder concentration: 1:2,000 dilution
# [16] = peptide modifications: H3K9me1 H3S10ph, binder concentration: 1:10,000 dilution
# [17] = peptide modifications: H3K4me3 H3T6ph, binder concentration: 1:2,000 dilution
# [18] = peptide modifications: H3K4me3 H3T6ph, binder concentration: 1:10,000 dilution
# [19] = peptide modifications: H3K4me3 H3K9ac, binder concentration: 1:2,000 dilution
# [20] = peptide modifications: H3K4me3 H3K9ac, binder concentration: 1:10,000 dilution
# [21] = peptide modifications: H3R2cit H3K9me1, binder concentration: 1:2,000 dilution
# [22] = peptide modifications: H3R2cit H3K9me1, binder concentration: 1:10,000 dilution
# [23] = peptide modifications: H3R2cit H3K4me1, binder concentration: 1:2,000 dilution
# [24] = peptide modifications: H3R2cit H3K4me1, binder concentration: 1:10,000 dilution
binder,measurement,setting,value
ARTKQTARKSTGG [H3 1-13 A Rcit T K Q T A R Kme2 S T G G],peptide microarray binding signal,"[1]; peptide modifications: H3R2cit H3K9me2, binder concentration: 50 nM",0.0526 ± 0.0021
same,peptide microarray binding signal,"[1]; peptide modifications: H3R2cit H3K9me2, binder concentration: 500 nM",0.112 ± 0.0057
same,peptide microarray binding signal,"[2]; peptide modifications: H3R2cit H3K9me2, binder concentration: 10 nM",0.0306 ± 0.0059
same,peptide microarray binding signal,"[2]; peptide modifications: H3R2cit H3K9me2, binder concentration: 100 nM",0.056 ± 0.011
same,peptide microarray binding signal,[3]; [5],0.0151 ± 0.001
same,peptide microarray binding signal,[3]; [6],0.013 ± 0.0011
same,peptide microarray binding signal,[4]; [5],0.0265 ± 0.0012
same,peptide microarray binding signal,[4]; [6],0.00986 ± 0.00045
ARTKQTARKSTGG [H3 1-13 A R T K Q T A R Kme2 S T G G],peptide microarray binding signal,"[1]; peptide modifications: H3K9me2, binder concentration: 50 nM",0.0139 ± 0.0015
same,peptide microarray binding signal,"[1]; peptide modifications: H3K9me2, binder concentration: 500 nM",0.0282 ± 0.0022
same,peptide microarray binding signal,"[2]; peptide modifications: H3K9me2, binder concentration: 10 nM",0.00668 ± 0.00014
same,peptide microarray binding signal,"[2]; peptide modifications: H3K9me2, binder concentration: 100 nM",0.00935 ± 0.00046
same,peptide microarray binding signal,[3]; [7],0.00104 ± 0.0001
same,peptide microarray binding signal,[3]; [8],0.000571 ± 1.1e-05
same,peptide microarray binding signal,[4]; [7],0.00128 ± 6.2e-05
same,peptide microarray binding signal,[4]; [8],0.000923 ± 9.6e-06
ARTKQTARKSTGG [H3 1-13 A R T Kme3 Q T A R Kme S T G G],peptide microarray binding signal,"[1]; peptide modifications: H3K4me3 H3K9me1, binder concentration: 50 nM",0.0117 ± 0.0004
same,peptide microarray binding signal,"[1]; peptide modifications: H3K4me3 H3K9me1, binder concentration: 500 nM",0.025 ± 0.0009
same,peptide microarray binding signal,"[2]; peptide modifications: H3K4me3 H3K9me1, binder concentration: 10 nM",0.411 ± 0.074
same,peptide microarray binding signal,"[2]; peptide modifications: H3K4me3 H3K9me1, binder concentration: 100 nM",0.338 ± 0.07
same,peptide microarray binding signal,[3]; [9],0.484 ± 0.13
same,peptide microarray binding signal,[3]; [10],0.592 ± 0.25
same,peptide microarray binding signal,[4]; [9],0.108 ± 0.018
same,peptide microarray binding signal,[4]; [10],0.0413 ± 0.0047
ARTKQTARKSTGG [H3 1-13 A Rcit T Kme3 Q T A R K S T G G],peptide microarray binding signal,"[1]; peptide modifications: H3R2cit H3K4me3, binder concentration: 50 nM",0.0156 ± 0.00085
same,peptide microarray binding signal,"[1]; peptide modifications: H3R2cit H3K4me3, binder concentration: 500 nM",0.0357 ± 0.0095
same,peptide microarray binding signal,"[2]; peptide modifications: H3R2cit H3K4me3, binder concentration: 10 nM",0.131 ± 0.042
same,peptide microarray binding signal,"[2]; peptide modifications: H3R2cit H3K4me3, binder concentration: 100 nM",0.19 ± 0.089
same,peptide microarray binding signal,[3]; [11],0.476 ± 0.19
same,peptide microarray binding signal,[3]; [12],0.28 ± 0.066
same,peptide microarray binding signal,[4]; [11],0.0852 ± 0.028
same,peptide microarray binding signal,[4]; [12],0.0601 ± 0.039
ARTKQTARKSTGG [H3 1-13 A R T K Q T A R Kac S T G G],peptide microarray binding signal,"[1]; peptide modifications: H3K9ac, binder concentration: 50 nM",0.0143 ± 0.00037
same,peptide microarray binding signal,"[1]; peptide modifications: H3K9ac, binder concentration: 500 nM",0.0461 ± 0.0053
same,peptide microarray binding signal,"[2]; peptide modifications: H3K9ac, binder concentration: 10 nM",0.0431 ± 0.012
same,peptide microarray binding signal,"[2]; peptide modifications: H3K9ac, binder concentration: 100 nM",0.0776 ± 0.0087
same,peptide microarray binding signal,[3]; [13],0.00276 ± 0.00088
same,peptide microarray binding signal,[3]; [14],0.00171 ± 7.1e-05
same,peptide microarray binding signal,[4]; [13],0.00554 ± 0.00013
same,peptide microarray binding signal,[4]; [14],0.00185 ± 0.00011
ARTKQTARKSTGG [H3 1-13 A R T K Q T A R Kme Sph T G G],peptide microarray binding signal,"[1]; peptide modifications: H3K9me1 H3S10ph, binder concentration: 50 nM",0.01 ± 0.00047
same,peptide microarray binding signal,"[1]; peptide modifications: H3K9me1 H3S10ph, binder concentration: 500 nM",0.0275 ± 0.00045
same,peptide microarray binding signal,"[2]; peptide modifications: H3K9me1 H3S10ph, binder concentration: 10 nM",0.00961 ± 0.00044
same,peptide microarray binding signal,"[2]; peptide modifications: H3K9me1 H3S10ph, binder concentration: 100 nM",0.02 ± 0.0008
same,peptide microarray binding signal,[3]; [15],0.000831 ± 3.9e-05
same,peptide microarray binding signal,[3]; [16],0.000171 ± 5.1e-06
same,peptide microarray binding signal,[4]; [15],0.00233 ± 0.00015
same,peptide microarray binding signal,[4]; [16],0.00138 ± 2.7e-05
ARTKQTARKSTGG [H3 1-13 A R T Kme3 Q Tph A R K S T G G],peptide microarray binding signal,"[1]; peptide modifications: H3K4me3 H3T6ph, binder concentration: 50 nM",0.00724 ± 0.0003
same,peptide microarray binding signal,"[1]; peptide modifications: H3K4me3 H3T6ph, binder concentration: 500 nM",0.0154 ± 0.0024
same,peptide microarray binding signal,"[2]; peptide modifications: H3K4me3 H3T6ph, binder concentration: 10 nM",0.169 ± 0.048
same,peptide microarray binding signal,"[2]; peptide modifications: H3K4me3 H3T6ph, binder concentration: 100 nM",0.484 ± 0.12
same,peptide microarray binding signal,[3]; [17],0.323 ± 0.064
same,peptide microarray binding signal,[3]; [18],0.404 ± 0.061
same,peptide microarray binding signal,[4]; [17],0.0262 ± 0.0036
same,peptide microarray binding signal,[4]; [18],0.00865 ± 0.0019
ARTKQTARKSTGG [H3 1-13 A R T Kme3 Q T A R Kac S T G G],peptide microarray binding signal,"[1]; peptide modifications: H3K4me3 H3K9ac, binder concentration: 50 nM",0.00768 ± 0.00092
same,peptide microarray binding signal,"[1]; peptide modifications: H3K4me3 H3K9ac, binder concentration: 500 nM",0.00948 ± 0.00033
same,peptide microarray binding signal,"[2]; peptide modifications: H3K4me3 H3K9ac, binder concentration: 10 nM",0.216 ± 0.039
same,peptide microarray binding signal,"[2]; peptide modifications: H3K4me3 H3K9ac, binder concentration: 100 nM",0.199 ± 0.014
same,peptide microarray binding signal,[3]; [19],0.289 ± 0.062
same,peptide microarray binding signal,[3]; [20],0.621 ± 0.31
same,peptide microarray binding signal,[4]; [19],0.0528 ± 0.047
same,peptide microarray binding signal,[4]; [20],0.0162 ± 0.0043
ARTKQTARKSTGG [H3 1-13 A Rcit T K Q T A R Kme S T G G],peptide microarray binding signal,"[1]; peptide modifications: H3R2cit H3K9me1, binder concentration: 50 nM",0.0233 ± 0.0034
same,peptide microarray binding signal,"[1]; peptide modifications: H3R2cit H3K9me1, binder concentration: 500 nM",0.0804 ± 0.019
same,peptide microarray binding signal,"[2]; peptide modifications: H3R2cit H3K9me1, binder concentration: 10 nM",0.0313 ± 0.0068
same,peptide microarray binding signal,"[2]; peptide modifications: H3R2cit H3K9me1, binder concentration: 100 nM",0.0512 ± 0.0034
same,peptide microarray binding signal,[3]; [21],0.00831 ± 0.0015
same,peptide microarray binding signal,[3]; [22],0.0097 ± 0.00085
same,peptide microarray binding signal,[4]; [21],0.0064 ± 0.00042
same,peptide microarray binding signal,[4]; [22],0.00375 ± 0.00014
ARTKQTARKSTGG [H3 1-13 A Rcit T Kme Q T A R K S T G G],peptide microarray binding signal,"[1]; peptide modifications: H3R2cit H3K4me1, binder concentration: 50 nM",0.00831 ± 0.00021
same,peptide microarray binding signal,"[1]; peptide modifications: H3R2cit H3K4me1, binder concentration: 500 nM",0.0204 ± 0.0024
same,peptide microarray binding signal,"[2]; peptide modifications: H3R2cit H3K4me1, binder concentration: 10 nM",0.0217 ± 0.0012
same,peptide microarray binding signal,"[2]; peptide modifications: H3R2cit H3K4me1, binder concentration: 100 nM",0.148 ± 0.015
same,peptide microarray binding signal,[3]; [23],0.0371 ± 0.0013
same,peptide microarray binding signal,[3]; [24],0.02 ± 0.0022
same,peptide microarray binding signal,[4]; [23],0.00468 ± 0.0004
same,peptide microarray binding signal,[4]; [24],0.00202 ± 3.2e-05
